Bioassay records from PubChem.
USP28 inh: inhibitors of human USP28 deubiquitinase | inhibition, % at 25 µM | 47,000 compounds, 3% hits | AID 1645857, 2021 | purified USP28, Ub-rhodamine cleavage fluorescence, 30 min
USP8 block: inhibitors of human USP8 deubiquitinase | Ubiquitin carboxyl-terminal hydrolase 8 (Homo sapiens), P40818 | purified USP8, Ub-rhodamine cleavage fluorescence, 30 min | inhibition, % at 20 µM | 47,000 compounds, 4.2% hits
USP7 block: inhibitors of human USP7 deubiquitinase; purified USP7, Ub-rhodamine cleavage fluorescence; 47,000 compounds, 0.3% hits; inhibition, % at 20 µM; AID 1645854, 2021
UCHL1 block: inhibitors of human UCHL1 deubiquitinase; Ubiquitin carboxyl-terminal hydrolase isozyme L1 (Homo sapiens), P09936; purified UCHL1, Ub-rhodamine cleavage fluorescence; inhibition, % at 20 µM; 47,000 compounds, 0.2% hits; AID 1645859, 2021
USP10 inh: inhibitors of human USP10 deubiquitinase; inhibition, % at 20 µM; Ubiquitin carboxyl-terminal hydrolase 10 (Homo sapiens), Q14694; purified USP10, Ub-rhodamine fluorescence, 60 min; 47,000 compounds, 1.1% hits
OTUD3 inh: inhibitors of human OTUD3 deubiquitinase; OTU domain-containing protein 3 (Homo sapiens), Q5T2D3; purified OTUD3, Ub-rhodamine fluorescence, 2 h; inhibition, % at 25 µM; 47,000 compounds, 0.7% hits
Target sequence (Q5T2D3 whole entry, looked up, the tested form may be a part): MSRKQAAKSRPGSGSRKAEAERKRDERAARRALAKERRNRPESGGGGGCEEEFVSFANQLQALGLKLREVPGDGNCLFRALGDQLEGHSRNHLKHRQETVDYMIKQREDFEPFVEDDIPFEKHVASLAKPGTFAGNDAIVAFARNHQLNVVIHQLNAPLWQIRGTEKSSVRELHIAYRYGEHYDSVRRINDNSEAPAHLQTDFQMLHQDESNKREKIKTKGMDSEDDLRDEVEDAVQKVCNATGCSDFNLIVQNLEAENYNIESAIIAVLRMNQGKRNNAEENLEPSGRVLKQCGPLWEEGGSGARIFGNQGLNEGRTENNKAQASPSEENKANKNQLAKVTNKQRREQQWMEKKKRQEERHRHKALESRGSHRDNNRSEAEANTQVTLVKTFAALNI
A number is an active result; n = inactive. Shown are actives, neighbours in structure and some others; about 6.8% of the full set was active somewhere. Rule as the data show it: active = inhibition above about 30%; inactive = the rest.

SMILES	USP28 inh	USP8 block	USP7 block	UCHL1 block	USP10 inh	OTUD3 inh
COc1cccc(-c2ccc(SCC(=O)Nc3ccc(F)c(F)c3)nn2)c1	n	32	n	n	n	n
Cc1ccc(Cn2cnc3c(nnn3-c3cccc(F)c3)c2=O)cc1	n	42.4	n	n	n	n
C(=C\c1nc(-c2cccc(-c3ccn[nH]3)c2)no1)/c1ccco1	n	35.4	30.8	n	n	n
O=C(Nc1ccc(F)c(F)c1)C1Oc2ccccc2NC1=O (centres undefined)	n	n	n	n	n	n
COCCN1CCn2c(nc3cc(NC(=O)C4CCCCC4)ccc32)C1	n	n	n	n	n	n
CC(=O)c1ccc(NC(=O)Cc2sc(C)nc2-c2ccc(C)cc2)cc1	39	n	n	n	n	n
CCOC(=O)N1CCN(C(=O)c2cn(-c3ccc(Cl)cc3)nn2)CC1	n	n	n	n	n	n
CC[C@@H]1CCC[C@H](C)CC[C@@H](O[C@@H]2O[C@@H](C)[C@@H](O)[C@@H](N)[C@H]2O)[C@H](CC)CCCNC1=O	83	n	n	n	n	36
Cc1ccc(OCc2nc(C#N)c(N3CCCCC3)o2)cc1	36.8	n	n	n	n	n
Cc1nc(Nc2ncccn2)cc(C2CCCN2)n1 (centres undefined)	30	n	n	n	n	n
Cc1cc(C)cc(OC(C)C(=O)Nc2ccc3nsnc3c2)c1 (centres undefined)	n	n	n	n	n	n
Cc1cc(C)c2nc(C)cc(C(=O)NCc3ccccn3)c2c1	n	n	n	n	n	n
Cc1nc(C2CCCN2CC(=O)Nc2sc(C)c(C)c2C)no1 (centres undefined)	n	n	n	n	n	n
COc1ccc(NC(=O)Cn2c(=O)n(CCC(=O)N3CC=C(c4ccccc4)CC3)c(=O)c3ccccc32)cc1Cl	n	n	n	n	n	n
COc1ccc(-c2nc(-c3cccc(-c4ccn[nH]4)c3)no2)cc1F	n	n	n	n	n	n
Cc1nn(-c2ccccc2)c2[nH]c(=O)c(CNCC3CCCO3)cc12 (centres undefined)	n	n	n	n	n	n
COc1cc(NC(=O)Cn2c(=O)n(-c3ccc(CC(=O)NCc4ccco4)cc3)c(=O)c3ccccc32)cc(OC)c1	n	n	n	n	n	n
O=C(NCCCO)c1cc2c(cn1)[nH]c1ccccc12	n	n	n	n	n	n
CN1[C@@H](CCC(=O)N2CCN(c3ccccn3)CC2)CNC(=O)[C@@H]2[C@H]1CCN2Cc1ccc(O)cc1	56	73	n	n	n	n
O=C(NCCCN1CCOCC1)c1cc(-c2cccnc2)n(-c2ccccc2)n1	n	n	n	n	n	n
Cc1ccc(NC(=O)Cn2c(C)cc(-c3nc(C4CC4)no3)c2C)c(F)c1	n	n	n	n	n	n
N#Cc1ccccc1CN1C(=O)c2ccccc2S1(=O)=O	n	n	n	n	n	n
CCn1c(SCC(=O)N2CCc3ccccc32)nnc1-c1ccc2c(c1)OCCO2	n	n	n	n	n	n
Cn1c2ccc(F)cc2c2ncn(Cc3ccc4c(c3)OCO4)c(=O)c21	n	32	n	n	n	n
Cc1nn(-c2ccc(Cl)cc2)c2[nH]c(=O)c(CNCC3CCCO3)cc12 (centres undefined)	n	86	n	n	n	n
SMILES	USP28 inh	USP8 block	USP7 block	UCHL1 block	USP10 inh	OTUD3 inh
Cc1nc2c(c(=O)[nH]1)C(c1cccc3ccccc13)CC(=O)N2 (centres undefined)	n	n	n	n	n	n
COc1ccccc1-n1cc(C(=O)c2cc(F)ccc2O)cc(C(C)=O)c1=O	n	33	n	n	n	n
COC(=O)C1CCN(C(=O)CC[C@H]2CNC(=O)[C@@H]3[C@@H](CCN3Cc3ccccc3)N2C)CC1	n	n	n	n	n	n
O=C(Cn1cc(C(=O)c2ccccc2)c(=O)c2cc(F)ccc21)Nc1ccc2c(c1)OCO2	n	58.8	n	n	n	n
c1cncc(-c2cnc3sc(NCc4ccc5c(c4)OCO5)nn23)c1	86.9	36.6	n	n	30.4	60.4
Cc1ccc(CNc2cc(-n3ccnc3)ncn2)cc1C	n	n	n	n	n	n
Cc1ccc(C(=O)N(Cc2cc3cc(C)ccc3[nH]c2=O)CC2COCCO2)cc1 (centres undefined)	n	n	n	n	n	n
Cc1cccc(Cc2c(C)nc(N3CCN(c4ccccc4)CC3)[nH]c2=O)c1	n	n	n	n	n	n
Cc1nn(-c2ccc(Cl)cc2)c2[nH]c(=O)c(CNCc3ccco3)cc12	n	44	n	n	n	n
COc1ccc(CCn2c(=O)[nH]c3cc(C(=O)NCc4ccco4)ccc3c2=O)cc1OC	n	42	n	n	n	n
O=C(c1cccc([N+](=O)[O-])c1)N(c1ccccn1)c1ccccn1	n	n	n	n	n	n
O=C1C=C2[C@@H](OC=C[C@H]2O)O1	n	n	n	n	n	n
CCCCc1ccc(-c2cc(C(=O)NCCN3CCOCC3)c3cc(Br)ccc3n2)cc1	n	n	n	n	n	30.1
CN(C)S(=O)(=O)c1ccc(N2CCCC2)c(C(=O)Nc2ccc(-c3cn4ccsc4n3)cc2)c1	32	n	n	n	n	n
COc1ccc(NC(=O)Cn2c(=O)n(CCC(=O)N3CCc4ccccc4C3)c(=O)c3ccccc32)cc1Cl	n	55	n	n	n	n
CC1CCc2cc(F)ccc2N1S(=O)(=O)c1cc(Br)cnc1N (centres undefined)	34	n	n	n	n	n
COc1cc(N2CC[C@H]3O[C@H](C(=O)NC4CCCC4)CC[C@H]32)ncn1	n	n	n	n	n	n
CS(=O)(=O)N1CCCc2cc(C(=O)Nc3ccc(Oc4ccccc4)cc3)ccc21	54	n	n	n	n	n
COc1ccc(C2=Nc3ccccc3SC(c3ccccc3)C2)cc1 (centres undefined)	n	41	n	n	n	n
CCN(C(=O)c1cc2c(s1)-c1ccccc1OC2)c1ccccc1F	52	n	n	n	n	n
O=C(Nc1ccc(CN2CCOCC2)cc1)c1cccc(Br)c1	38	n	n	n	n	n
CCc1ccc(NC(=O)c2cc(C(F)(F)F)n(C)n2)cc1	n	n	n	n	n	n
